Screens from PubChem.
aDG glyco act = alpha-DG glycosylation activation | Pro5-aDG cells, alpha-DG glycosylation AlphaScreen (IIH6); 0% Pro5, 100% B10-LARGE cell signal | activation, % at 10 µM | 360,000 tested, 0.22% active;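 active = activation of at least 8% versus controls, or a plate z-score of at least 8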;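 also: Pro5 are CHO cells carrying HIG-tagged alpha-DG that lacks glycosylation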
MPTP block = permeability transition pore inhibition. isolated mouse mitochondria, Ca2+ swelling absorbance, 30 min. inhibition, % at 10 µM. 360,000 tested, 1.4% active. AID 602449;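 active = inhibition of 50% or more, scaled per plate between neutral and stimulator controls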;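 also: 0% = DMSO wells given calcium and 100% = 1 mM EGTA wells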
NadD block = NadD (S. aureus) enzyme inhibition. purified NadD enzyme, colorimetric absorbance read-out. inhibition, % at 20 µM. 360,000 tested, 0.78% active. AID 602399; in the data active = inhibition above about 26%
TAG inh = inhibitors of triacylglycerol accumulation | H9c2 cells, Nile Red lipid (TAG) fluorescence; cells loaded with 200 µM oleic acid | inhibition, % at 12.5 µM | 230,000 tested, 0.66% active | AID 651582;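 active = pattern-corrected inhibition of lipid staining of at least 50% with the nuclear-stain viability signal not falling by more than 50%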;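 also: 0% = DMSO wells and 100% = triacsin C control wells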
Rh123 counter = membrane potential counter-screen of mitochondrial pore inhibitors; 5,000 tested, 78% active; inhibition, % at 10 µM; shares compounds with MPTP block; isolated mitochondria, Rhodamine 123 fluorescence; in the data active = inhibition above about 22%;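 also: 0% = DMSO vehicle and 100% = positive control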
MPTP abs DR = dose response confirmation of mitochondrial permeability transition pore inhibitors | shares compounds with MPTP block | isolated mitochondria swelling, absorbance | IC50, µM | 780 tested, 58% active | AID 651561; in the data active = IC50 below about 20 µM
MPTP cs DR = active in counter-screen for permeability transition pore inhibitors; IC50, µM; 780 tested, 49% active; isolated mitochondria counterscreen, fluorescence read-out; shares compounds with MPTP block; in the data active = IC50 below about 80 µM
An asterisk follows results filed as active. A selection: hits, their analogues and other compounds. The true share with any hit is near 2.7%.

For CCCN(Cc1ccccc1)C(=S)Nc1cccc(C(F)(F)F)c1 the results were aDG glyco act 0, MPTP block 60*, NadD block -6 and Rh123 counter 63*.
Cc1ccc(S(=O)(=O)N2CC(O)CC2C(=O)OCC(=O)Nc2ccc([N+](=O)[O-])cc2C(F)(F)F)cc1C (configuration not stated) was read as aDG glyco act 0, MPTP block 0, NadD block -1 and TAG inh -3.
For N#Cc1c(N)n(C2OC(CO)C(O)C2O)c2ncnc(N)c12 (configuration not stated) the results were aDG glyco act 0, MPTP block 0, NadD block 0 and TAG inh 109.
`O=C(Nc1nc(-c2ccc(Cl)s2)cs1)c1ccncc1` gave aDG glyco act 2, MPTP block 62*, NadD block 18 and Rh123 counter 63*.
`Cc1onc(-c2ccccc2)c1C(=O)NC(=S)NNC(=O)c1ccccc1O` gave aDG glyco act 1, MPTP block 95*, NadD block -2 and Rh123 counter 11.
Screening CN1C(=O)C2(NCCc3c2[nH]c2ccccc32)c2ccccc21 (configuration not stated) returned aDG glyco act 0, MPTP block -14 and NadD block 3.
For O=C(NCc1ccco1)c1cc(-c2ccccn2)nc2ccccc12 the results were aDG glyco act 0, MPTP block 1 and NadD block -5.
CCN(CC)C(=O)c1ccc2sc([C@@H]3O[C@H](CO)[C@H](O)[C@H](O)[C@H]3O)nc2c1 was read as aDG glyco act 0, MPTP block 0, NadD block -3 and TAG inh 9.
COc1ccc(-c2nc(N3CCN(C)CC3)sc2-c2ccc(OC)cc2)cc1 was read as aDG glyco act 0, MPTP block 74*, NadD block -19, Rh123 counter -18, MPTP abs DR inactive and MPTP cs DR >80.
`CCC(O)(CC)C(=O)N/N=C/c1cc(Br)cc(Br)c1O` gave aDG glyco act 0, MPTP block 83*, NadD block 8, TAG inh 4 and Rh123 counter 46*.
Cc1ccc2nc(N/C(=N/S(=O)(=O)c3ccc(F)cc3)c3ccccc3)sc2c1 was read as aDG glyco act 0, MPTP block 28, NadD block 8 and TAG inh -2.
For COc1ccc(C(=O)C(C)OC(=O)c2nc3nccc(C)n3n2)cc1 (configuration not stated) the results were aDG glyco act 0, MPTP block 1, NadD block 3 and TAG inh 5.
Screening O=C(Nc1ccccc1)Nc1cccc(Cl)c1Cl returned aDG glyco act 0, MPTP block 93*, NadD block -2 and Rh123 counter 97*.
`O=C(COc1ccc(/C=N/NC(=O)c2ccncc2)cc1)Nc1ccc([N+](=O)[O-])cc1` gave aDG glyco act 0, MPTP block 2 and NadD block 4.
For COC(=O)c1c(NC(=O)C2CCCCC2)sc2c1CC(C)(C)NC2(C)C the results were aDG glyco act 4, MPTP block 67*, NadD block -5, TAG inh 10, Rh123 counter -10, MPTP abs DR 6.2* and MPTP cs DR >80.
Screening Cc1ccc(S(=O)(=O)NCCC(=O)OCc2ccc([N+](=O)[O-])cc2)cc1C returned aDG glyco act 0, MPTP block 0, NadD block -5 and TAG inh -31.
Screening Cc1cc(=O)oc2cc(O)cc(OCc3ccccc3)c12 returned aDG glyco act 0, MPTP block 78*, NadD block 5, TAG inh -4 and Rh123 counter 98*.
`O=C(COC(=O)c1cccc(O)c1)Nc1ccc(N2CCOCC2)cc1` gave aDG glyco act 0, MPTP block 0, NadD block 0 and TAG inh 3.
O=C(CN1CCN(c2ccc(F)cc2)CC1)Nc1ccc(S(=O)(=O)N2CCOCC2)cc1 was read as aDG glyco act 0, MPTP block -2 and NadD block 2.
`COc1ccccc1-c1sc2ccccc2c1-c1cnc(N2CCOCC2)nc1` gave aDG glyco act 4, MPTP block 2 and NadD block 7.
`CC(C)(C)c1cc(CCC(=O)NNC(=S)NC(=O)c2ccccc2)cc(C(C)(C)C)c1O` gave aDG glyco act 2, MPTP block 80*, NadD block 19, TAG inh 18 and Rh123 counter 13.
Screening CCCCn1c(NC(=O)CC)c(C#N)c2nc3ccccc3nc21 returned aDG glyco act 0, MPTP block 0, NadD block 0 and TAG inh -13.
O=C(CN(Cc1ccco1)C(=O)c1cccc(F)c1)Nc1ccccc1C(F)(F)F was read as aDG glyco act 0, MPTP block 0, NadD block -10 and TAG inh -5.
Screening O=C(CN1C(=O)S/C(=C\c2ccccc2)C1=O)NCCCn1ccnc1 returned aDG glyco act 0, MPTP block -1 and NadD block 6.
CCOC(=O)C(=CNc1cscc1S(=O)(=O)C(C)C)C(=O)OCC was read as aDG glyco act 0, MPTP block 2, NadD block 1 and TAG inh 8.
Screening Cc1ccc(C)c(-c2cc(C(=O)Nc3nccs3)c3ccccc3n2)c1 returned aDG glyco act 0, MPTP block 0 and NadD block 14.
For CCOC(=O)C1CCCN(S(=O)(=O)c2ccc(S(=O)(=O)N(CC)CC)cc2)C1 (configuration not stated) the results were aDG glyco act 7.4*, MPTP block 97*, NadD block 2, TAG inh -33 and Rh123 counter 102*.
COc1cccc2cc(-c3csc(CCn4nc(C)cc4C)n3)c(=O)oc12 was read as aDG glyco act 0, MPTP block 1, NadD block 11 and TAG inh -24.
Screening COc1cccc(NC(=S)NC(Cc2ccccc2)c2ccccc2)c1 (configuration not stated) returned aDG glyco act 0, MPTP block 57*, NadD block -4, TAG inh -28 and Rh123 counter 90*.
For CCN(C(=O)COC(=O)Cc1ccc(F)cc1)c1c(N)n(Cc2ccccc2)c(=O)[nH]c1=O the results were aDG glyco act 0, MPTP block 0, NadD block 4 and TAG inh -9.
`O=C(NCCCNc1ccc(C(F)(F)F)cc1[N+](=O)[O-])c1ccc(Cl)cc1` gave aDG glyco act 0, MPTP block 58*, NadD block -11 and Rh123 counter 74*.
